{"source": "PubChem BioAssay (Tox21)", "note": "Results filed as inconclusive are left out. Values without a mark were called inactive. Calls follow the shape of the full dose curve. % is scaled to controls: 0 for no effect and ±100 for the full control effect."}
{"experiment": "qHTS assay for small molecule agonists of the antioxidant response element (ARE) signaling pathway - cell viability counter screen (AID 743203); also: nearly all actives have a fitted effect of over 55% in size", "details": "ARE-bla HepG2 viability, CellTiter-Glo luminescence, 16 h; series mostly up to 73.3 µM; viability change, negative = cytotoxic: at the top concentration", "source_text": "National Center for Advancing Translational Sciences [NCATS]\nNIH Chemical Genomics Center [NCGC]\nU.S. Environmental Protection Agency [EPA]\nNational Institutes of Environmental Health Sciences [NIEHS]\nNational Toxicology Program [NTP]\nU.S. Food and Drug Administration [FDA]\nOxidative stress has been implicated in the pathogenesis of a variety of diseases ranging from cancer to neurodegeneration. The antioxidant response element (ARE) signaling pathway plays an important role in the amelioration of oxidative stress. The CellSensor ARE-bla HepG2 cell line (Invitrogen) can be used for analyzing the Nrf2/antioxidant response signaling pathway. Nrf2 (NF-E2-related factor 2) and Nrf1 are transcription factors that bind to AREs and activate these genes. The CellSensor ARE-bla Hep G2 cell line contains a beta-lactamase reporter gene under control of the Antioxidant Response Element (ARE) stably integrated into HepG2 cells. The activation of the report gene under culture conditions can be detected by fluorescence intensity. This cell line has been used to screen the Tox21 10K compound library to identify agonists that induce oxidative stress. The cytotoxicity of the Tox21 compound library against the ARE-bla cell line was tested in parallel by measuring the cell viability using CellTiter-Glo assay (Promega, Madison, WI) in the same wells.\nTox21 Assay Protocol Summary:\nARE-bla HepG2 cells were dispensed at 2,000 cells/5 ul/well in 1536-well white wall/solid bottom plates using a Multidrop Combi (ThermoFisher Scientific, Waltham, MA) dispenser. After the assay plates were incubated at 37C/5% CO2 for 5 hrs, 23 nL of compounds dissolved in DMSO, positive controls or DMSO only was transferred to the assay plate by a pintool work station (Kalypsys, San Diego, CA). The plates were incubated at 37C/5% CO2 for 16 hrs, followed by addition of 4 ul/well of CellTiter-Glo reagent into the assay plates using a Flying Reagent Dispenser (Aurora Discovery, San Diego, CA). After 30 min incubation at room temperature, the luminescence intensity in the assay plates was measured using a ViewLux (PerkinElmer, Shelton, CT) plate reader."}
{"smiles": "COc1ccc(/C=N/NC(=O)c2ccncc2)cc1OC", "viability change, negative = cytotoxic": "9.1%"}
{"smiles": "CCC(C)N", "note": "(stereo not given)", "viability change, negative = cytotoxic": "6.8%"}
{"smiles": "O=C(/C=C/c1ccccc1)NCCO", "viability change, negative = cytotoxic": "0.892%"}
{"smiles": "CCCCCCCC[Si](OCC)(OCC)OCC", "viability change, negative = cytotoxic": "9.39%"}
{"smiles": "CCCCCCCCCCCCCCCCI", "viability change, negative = cytotoxic": "-2.23% [at 34.3 µM]"}
{"smiles": "CC(Cl)COP(=O)(OCC(C)Cl)OCC(C)Cl", "note": "(stereo not given)", "viability change, negative = cytotoxic": "3.27%"}
{"smiles": "C=CCOc1c(Br)cc(C(C)(C)c2cc(Br)c(OCC=C)c(Br)c2)cc1Br", "viability change, negative = cytotoxic": "-0.23%"}
{"smiles": "COC(=O)CCC(=O)O", "viability change, negative = cytotoxic": "12.3%"}
{"smiles": "CC(=O)c1ccc(OCC(=O)N2CCCCC2)cc1", "viability change, negative = cytotoxic": "3.63%"}
{"smiles": "C[CH2][Ge]([Cl])([CH2]C)[CH2]C", "viability change, negative = cytotoxic": "6.43% [at 94.8 µM]"}
{"smiles": "CCOC(=O)C(C)(C)C", "viability change, negative = cytotoxic": "-1.9% [at 94.8 µM]"}
{"smiles": "FC(F)(F)c1ccc(Cl)cc1Cl", "viability change, negative = cytotoxic": "-13.3%"}
{"smiles": "CC1CCC(C(C)(C)S)C(=O)C1", "note": "(stereo not given)", "viability change, negative = cytotoxic": "-4.42%"}
{"smiles": "NS(=O)(=O)c1cc2c(cc1Cl)NC(C(Cl)Cl)NS2(=O)=O", "note": "(stereo not given)", "viability change, negative = cytotoxic": "-3.28%"}
{"smiles": "BrC/C=C/CBr", "viability change, negative = cytotoxic": "-5.77% [at 34.3 µM]"}
{"smiles": "NC(=O)NC(=O)Cc1ccccc1", "viability change, negative = cytotoxic": "-20.5%"}
{"smiles": "Cc1c(C(C)C)c(=O)n(-c2ccccc2)n1C", "viability change, negative = cytotoxic": "1.43%"}
{"smiles": "O=[Si]=O", "viability change, negative = cytotoxic": "4.15%"}
{"smiles": "CCCCC(CC)C(=O)OC(C)C", "note": "(stereo not given)", "viability change, negative = cytotoxic": "1.52%"}
{"smiles": "O=C(O)c1ccc(OCCN2CCCCC2)cc1", "viability change, negative = cytotoxic": "-0.631%"}
{"smiles": "SCCSCCS", "viability change, negative = cytotoxic": "14.3%"}
{"smiles": "c1ccc(CNc2ncnc3nc[nH]c23)cc1", "viability change, negative = cytotoxic": "-14.3%"}
{"smiles": "CCOC(=O)CCCCCCCCC(=O)OCC", "viability change, negative = cytotoxic": "3.33%"}
{"smiles": "CCCCCCCCCCCCC", "viability change, negative = cytotoxic": "-6.29%"}
{"smiles": "CCOC(=O)CC(CC(=O)OCC)(OC(C)=O)C(=O)OCC", "viability change, negative = cytotoxic": "0.893%"}
{"smiles": "Nc1cc(C(=O)O)ccc1Cl", "viability change, negative = cytotoxic": "8.52%"}
{"smiles": "COCCOCCOCCOC", "viability change, negative = cytotoxic": "12.9%"}
{"smiles": "FC(F)(F)/C(=N\\OCC1OCCO1)c1ccc(Cl)cc1", "viability change, negative = cytotoxic": "1.28%"}
{"smiles": "CCCCC(CC)COC(=O)c1ccccc1", "note": "(stereo not given)", "viability change, negative = cytotoxic": "6.85%"}
{"smiles": "O=C(c1ccc2c(c1)C(=O)OC2=O)c1ccc2c(c1)C(=O)OC2=O", "viability change, negative = cytotoxic": "4.64%"}
{"smiles": "C=C(C)C(=O)OCCCCCCOC(=O)C(=C)C", "viability change, negative = cytotoxic": "-2.25%"}
{"smiles": "CC(=O)OCC(=O)[C@@]1(O)[C@H](OC(C)=O)C[C@H]2[C@@H]3CCC4=CC(=O)C=C[C@]4(C)[C@@]3(F)[C@@H](O)C[C@@]21C", "viability change, negative = cytotoxic": "-0.305%"}
{"smiles": "NS(=O)(=O)c1cc2c(cc1Cl)NC(CC1CCCC1)NS2(=O)=O", "note": "(stereo not given)", "viability change, negative = cytotoxic": "-2.63%"}
{"smiles": "COc1ccc(OC)c(NC(=O)CC(C)=O)c1", "viability change, negative = cytotoxic": "-4.64%"}
{"smiles": "CCC(=O)c1ccc(O)cc1", "viability change, negative = cytotoxic": "8.93%"}
{"smiles": "CCNC(=O)NCCCOc1cccc(CN2CCCCC2)c1", "viability change, negative = cytotoxic": "2.46%"}
{"smiles": "COc1cc2c3cc1Oc1cc(ccc1O)C[C@@H]1c4c(cc(OC)c(O)c4Oc4ccc(cc4)C[C@@H]3N(C)CC2)CC[N+]1(C)C", "viability change, negative = cytotoxic": "-3.21%"}
{"smiles": "CCN(CCC#N)c1ccccc1", "viability change, negative = cytotoxic": "10.1%"}
{"smiles": "OCCCCCCCl", "viability change, negative = cytotoxic": "6.11% [at 94.8 µM]"}
{"smiles": "CCC(O)C(C)(C)C", "note": "(stereo not given)", "viability change, negative = cytotoxic": "5.93% [at 94.8 µM]"}
